# Results taken from PubChem BioAssay (NCATS).
# Inconclusive results are not listed. Activity calls are given as the source filed them. The call rests on the fitted dose curve; in most records, active means well fitted inhibition curve with a large enough effect; inconclusive means small, poorly fitted or top-dose-only effect; inactive means flat fitted curve, though single readings scatter.
# Tested on: TAB109
# Assay: qHTS profiling for inhibitors of Plasmodium falciparum proliferation (AID 504749); further: nearly all actives have a fitted effect of over 60% in size;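 on activity, negative = inhibition: 0% = DMSO vehicle and full inhibition = artemisinin control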
# Details: P. falciparum in erythrocytes, SYBR Green DNA, 72 h; series mostly up to 28.7 µM; activity, negative = inhibition: at the top concentration
# In short: (§1)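 Parasite proliferation within erythrocytes, 72 h exposure. Endpoint: SYBR Green I fluorescence after overnight lysis at room temperature. Controls: 0.29 uM artemisinin, DMSO.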
# Potency means the concentration at half of the fitted maximal effect.
Compound,"activity, negative = inhibition",Potency
C[C@H](N)Cc1ccccc1,-1.92% (inactive),–
C[C@]12C=CC(=O)C=C1CC[C@@H]1C2CC[C@]2(C)OC(=O)CCC12 (some centres undefined),8.18% (inactive),–
OCC(O)[C@H]1O[C@@H]2O[C@H](C(Cl)(Cl)Cl)O[C@@H]2[C@H]1O (some centres undefined),1.42% (inactive),–
CC1(C)S[C@@H]2[C@H](N)C(=O)N2C1C(=O)O (some centres undefined),4.48% [at 12.8 µM] (inactive),–
C=C1Nc2ccccc2C(=O)N1c1ccccc1C,-6.36% (inactive),–
CC1OC(O[C@H]2C[C@@H](O)[C@]3(CO)[C@@H]4C(CC[C@]3(O)C2)[C@@]2(O)CC[C@H](C3=CC(=O)OC3)[C@@]2(C)C[C@H]4O)C(O)C(O)C1O (some centres undefined),0.163% (inactive),–
O=[N+]([O-])OC1CO[C@H]2C(O[N+](=O)[O-])COC12 (some centres undefined),5.24% (inactive),–
CCOC(=O)/C=C(C)/C=C/CC(C)CCCC(C)C (centres undefined),-6.8% (inactive),–
[S]=[Sb][S][Sb]=[S],-6.49% (inactive),–
CN1C2CCC1C(C(=O)O)C(OC(=O)c1ccccc1)C2 (centres undefined),3% (inactive),–
C[C@@H]1CC[C@H]2[C@@H](C)C(=O)O[C@@H]3OC4(C)CC[C@@H]1C32OO4 (some centres undefined),–,0.0045 µM (active)
Cc1ccc2c(c1)[C@@H]1CN(C)CC[C@H]1N2,-9.72% (inactive),–
Nc1nc(O)c(-c2ccccc2)o1,3.46% (inactive),–
C=CC[N+]1(C)CCC23c4c5ccc(O)c4O[C@H]2C(=O)CC[C@@]3(O)C1C5 (some centres undefined),16.6% (inactive),–
OC[C@@H](O)[C@H]1O[C@@H]2OC(C(Cl)(Cl)Cl)O[C@H]2[C@H]1O (some centres undefined),3.69% (inactive),–
CCCCCCC(=O)O[C@H]1CC[C@H]2[C@@H]3CCC4CC(=O)C=C(C)[C@]4(C)[C@H]3CC[C@]12C (some centres undefined),-1.14% (inactive),–
Cc1cc(C)cc(C(=O)OC2CC3CCC(C2)N3C)c1 (centres undefined),-14% (inactive),–
CCCN1CCCC2Cc3nc(N)ncc3CC21 (centres undefined),6.47% (inactive),–
COc1ccc2c3c1O[C@H]1[C@@H](O)C=C[C@H]4C(C2)NCCC341 (some centres undefined),2.76% (inactive),–
CCCCCC(O)C1C(=O)OC(C)C(O)\C=C/C=C\C=C/C=C\C=C(\C)C(O)C(O)C(O)CC(O)CC(O)CC(O)CC(O)CC1O (centres undefined),2.52% (inactive),–
CCCCCc1cc(O)c2c(c1)OC(C)(C)C1CC=C(C)CC21 (centres undefined),–,3.16 µM (active)

# Tested on: TAB113
# Assay: as above
# Details: P. falciparum in erythrocytes, SYBR Green DNA, 72 h; series mostly up to 28.7 µM; activity, negative = inhibition: at the top concentration
# In short: as §1
Compound,"activity, negative = inhibition",Potency
C[C@H](N)Cc1ccccc1,5.8% (inactive),–
C[C@]12C=CC(=O)C=C1CC[C@@H]1C2CC[C@]2(C)OC(=O)CCC12 (some centres undefined),16% (inactive),–
OCC(O)[C@H]1O[C@@H]2O[C@H](C(Cl)(Cl)Cl)O[C@@H]2[C@H]1O (some centres undefined),9.51% (inactive),–
CC1(C)[C@@H](C=C(Cl)Cl)[C@@H]1C(=O)OCc1c(F)c(F)cc(F)c1F,-2.05% (inactive),–
CC1(C)S[C@@H]2[C@H](N)C(=O)N2C1C(=O)O (some centres undefined),4.61% [at 12.8 µM] (inactive),–
C=C1Nc2ccccc2C(=O)N1c1ccccc1C,-15% (inactive),–
CC1OC(O[C@H]2C[C@@H](O)[C@]3(CO)[C@@H]4C(CC[C@]3(O)C2)[C@@]2(O)CC[C@H](C3=CC(=O)OC3)[C@@]2(C)C[C@H]4O)C(O)C(O)C1O (some centres undefined),0.0999% (inactive),–
O=[N+]([O-])OC1CO[C@H]2C(O[N+](=O)[O-])COC12 (some centres undefined),13.6% (inactive),–
CCOC(=O)/C=C(C)/C=C/CC(C)CCCC(C)C (centres undefined),-1.78% (inactive),–
[S]=[Sb][S][Sb]=[S],1.33% (inactive),–
CN1C2CCC1C(C(=O)O)C(OC(=O)c1ccccc1)C2 (centres undefined),3.85% (inactive),–
C[C@@H]1CC[C@H]2[C@@H](C)C(=O)O[C@@H]3OC4(C)CC[C@@H]1C32OO4 (some centres undefined),–,0.0056 µM (active)
Cc1ccc2c(c1)[C@@H]1CN(C)CC[C@H]1N2,4.79% (inactive),–
C=CC[N+]1(C)CCC23c4c5ccc(O)c4O[C@H]2C(=O)CC[C@@]3(O)C1C5 (some centres undefined),7.75% (inactive),–
OC[C@@H](O)[C@H]1O[C@@H]2OC(C(Cl)(Cl)Cl)O[C@H]2[C@H]1O (some centres undefined),-2.55% (inactive),–
CCCCCCC(=O)O[C@H]1CC[C@H]2[C@@H]3CCC4CC(=O)C=C(C)[C@]4(C)[C@H]3CC[C@]12C (some centres undefined),1.8% (inactive),–
Cc1cc(C)cc(C(=O)OC2CC3CCC(C2)N3C)c1 (centres undefined),2.18% (inactive),–
CCCN1CCCC2Cc3nc(N)ncc3CC21 (centres undefined),4.61% (inactive),–
COc1ccc2c3c1O[C@H]1[C@@H](O)C=C[C@H]4C(C2)NCCC341 (some centres undefined),6.71% (inactive),–
CCCCCC(O)C1C(=O)OC(C)C(O)\C=C/C=C\C=C/C=C\C=C(\C)C(O)C(O)C(O)CC(O)CC(O)CC(O)CC(O)CC1O (centres undefined),3.78% (inactive),–
CCCCCc1cc(O)c2c(c1)OC(C)(C)C1CC=C(C)CC21 (centres undefined),–,2 µM (active)

# Tested on: TAB165
# Assay: as above
# Details: P. falciparum in erythrocytes, SYBR Green DNA, 72 h; series mostly up to 28.7 µM; activity, negative = inhibition: at the top concentration
# In short: as §1
Compound,"activity, negative = inhibition",Potency
C[C@H](N)Cc1ccccc1,4.09% (inactive),–
C[C@]12C=CC(=O)C=C1CC[C@@H]1C2CC[C@]2(C)OC(=O)CCC12 (some centres undefined),5.33% (inactive),–
OCC(O)[C@H]1O[C@@H]2O[C@H](C(Cl)(Cl)Cl)O[C@@H]2[C@H]1O (some centres undefined),6.79% (inactive),–
CC1(C)[C@@H](C=C(Cl)Cl)[C@@H]1C(=O)OCc1c(F)c(F)cc(F)c1F,-2.38% (inactive),–
CC1(C)S[C@@H]2[C@H](N)C(=O)N2C1C(=O)O (some centres undefined),11.5% [at 12.8 µM] (inactive),–
C=C1Nc2ccccc2C(=O)N1c1ccccc1C,5.66% (inactive),–
CC1OC(O[C@H]2C[C@@H](O)[C@]3(CO)[C@@H]4C(CC[C@]3(O)C2)[C@@]2(O)CC[C@H](C3=CC(=O)OC3)[C@@]2(C)C[C@H]4O)C(O)C(O)C1O (some centres undefined),-10.7% (inactive),–
O=[N+]([O-])OC1CO[C@H]2C(O[N+](=O)[O-])COC12 (some centres undefined),4.04% (inactive),–
CCOC(=O)/C=C(C)/C=C/CC(C)CCCC(C)C (centres undefined),5.98% (inactive),–
[S]=[Sb][S][Sb]=[S],3.59% (inactive),–
CN1C2CCC1C(C(=O)O)C(OC(=O)c1ccccc1)C2 (centres undefined),2.93% (inactive),–
C[C@@H]1CC[C@H]2[C@@H](C)C(=O)O[C@@H]3OC4(C)CC[C@@H]1C32OO4 (some centres undefined),–,0.0032 µM (active)
Cc1ccc2c(c1)[C@@H]1CN(C)CC[C@H]1N2,14.3% (inactive),–
Nc1nc(O)c(-c2ccccc2)o1,14.2% (inactive),–
C=CC[N+]1(C)CCC23c4c5ccc(O)c4O[C@H]2C(=O)CC[C@@]3(O)C1C5 (some centres undefined),3.73% (inactive),–
OC[C@@H](O)[C@H]1O[C@@H]2OC(C(Cl)(Cl)Cl)O[C@H]2[C@H]1O (some centres undefined),1.21% (inactive),–
CCCCCCC(=O)O[C@H]1CC[C@H]2[C@@H]3CCC4CC(=O)C=C(C)[C@]4(C)[C@H]3CC[C@]12C (some centres undefined),6.14% (inactive),–
Cc1cc(C)cc(C(=O)OC2CC3CCC(C2)N3C)c1 (centres undefined),-2.53% (inactive),–
CCCN1CCCC2Cc3nc(N)ncc3CC21 (centres undefined),1.82% (inactive),–
COc1ccc2c3c1O[C@H]1[C@@H](O)C=C[C@H]4C(C2)NCCC341 (some centres undefined),4.37% (inactive),–
CCCCCC(O)C1C(=O)OC(C)C(O)\C=C/C=C\C=C/C=C\C=C(\C)C(O)C(O)C(O)CC(O)CC(O)CC(O)CC(O)CC1O (centres undefined),0.26% (inactive),–
CCCCCc1cc(O)c2c(c1)OC(C)(C)C1CC=C(C)CC21 (centres undefined),–,2 µM (active)
